PrPC surface inh – cell surface PrPC inhibition, primary TR-FRET screen. AID 720596. TR-FRET read-out. inhibition, % at 13.8 µM. 370,000 compounds, 0.43% hits; in the data active = inhibition above about 24%
GDH-TPI counter – GDH-TPI coupled enzyme inhibition counter-screen; GDH-TPI coupled enzyme counterscreen, NADH absorbance; inhibition, % at 4.8 µM; 360,000 compounds, 1.2% hits; AID 588335; in the data active = inhibition above about 30%
Mtb FBA inh – inhibits M. tuberculosis FBA enzyme; P9WQA3; purified M. tuberculosis FBA, fluorescence read-out; inhibition, % at 1 µM; 360,000 compounds, 2.3% hits; in the data active = inhibition above about 27%
Target sequence (P9WQA3 whole entry, looked up): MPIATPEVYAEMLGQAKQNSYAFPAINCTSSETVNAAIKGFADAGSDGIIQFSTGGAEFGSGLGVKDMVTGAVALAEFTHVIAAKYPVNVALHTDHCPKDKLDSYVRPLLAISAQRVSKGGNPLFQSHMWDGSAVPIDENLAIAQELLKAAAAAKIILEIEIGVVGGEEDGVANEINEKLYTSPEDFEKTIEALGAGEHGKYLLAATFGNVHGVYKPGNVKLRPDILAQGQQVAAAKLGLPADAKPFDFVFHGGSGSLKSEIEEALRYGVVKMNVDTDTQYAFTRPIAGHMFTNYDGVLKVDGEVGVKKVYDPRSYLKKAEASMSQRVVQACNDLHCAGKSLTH
BH1578 lux ind – inducers of Vibrio cholerae quorum light production without autoinducers; 350,000 compounds, 0.16% hits; activation, % at 18.7 µM; V. cholerae BH1578 lux reporter, luminescence, 6 h; in the data active = activation mostly above about 9.7%, no sharp cut-off
SARS 3CLpro inh – SARS-CoV 3CLpro protease inhibition | 290,000 compounds, 0.14% hits | AID 1706 | recombinant SARS-CoV 3CLpro, quenched FRET peptide cleavage | inhibition, % at 6 µM | P0C6X7; in the data active = inhibition above about 12%
Of the large screens only hits and unclear results are named; the others gave an inactive call. This is a sample that favours compounds with a hit; in the whole collection about 3.9% have one here.

COc1ccccc1/C=C/C=N/NC(=O)c1cc(-c2ccco2)[nH]n1	GDH-TPI counter 32
O=C(CSc1nnc(CNC(=O)c2c(F)cccc2F)o1)NCc1ccc(F)cc1	none
CCOC(=O)[C@@]12CCC3=C1N(CCC3)C(=O)[C@H](CC(=O)N1CCCCC1)C2	none (no result: GDH-TPI counter, Mtb FBA inh, BH1578 lux ind, SARS 3CLpro inh)
Cc1nc2ccccc2n1CSc1ccccc1	none
CN(CCOc1ccc(Br)cc1)C(=O)CNC(=O)c1ccc2ccccc2c1	none
Cc1ccc(C(=O)O/N=C(\N)c2ccccn2)cc1	none
Cc1ccc2nc(C)cc(Nc3ccc4c(c3)OCCO4)c2c1	GDH-TPI counter 33
CC(C)Cc1nc(N2CCN(C(=O)c3ccccc3)CC2)c(C#N)c2c1CCC2	none
Cc1nn(-c2ccc(Cl)cc2)c(Cl)c1/C=N/NC(=O)c1ccc(NS(=O)(=O)c2cccs2)cc1	GDH-TPI counter 32 (no result: SARS 3CLpro inh)
Cc1cc(NC(=O)CCC(=O)N(CC(=O)NCC2CCCO2)c2ccc(C(C)C)cc2)no1 (stereo not drawn)	none
N#Cc1ccc(/C=N/NC(=S)Nc2ccc(S(=O)(=O)N3CCOCC3)cc2)cc1	GDH-TPI counter 40
COc1cc(/C=C(\C#N)C(=O)NCc2ccccc2)ccc1OCc1ccc(C(=O)O)cc1	GDH-TPI counter 59
CCN1C[C@]2(COC)CC[C@H](OC)[C@@]34C5C[C@H]6C(=O)C5[C@](O)(C[C@H]6OC)[C@@](O)(C(OC)C23)[C@@H]14 (stereo partly drawn)	none (no result: SARS 3CLpro inh)
O=C(C1CCN(S(=O)(=O)c2ccccc2F)CC1)N1CCc2ccccc2C1	none
CCOC(=O)N1CCN(C(=O)c2cc3c(s2)-c2c(C)cccc2OC3)CC1	Mtb FBA inh 143
CCCc1cc(=O)oc2cc(OC(=O)CN3C(=O)NC4(CCCC4)C3=O)ccc12	Mtb FBA inh active (no result: SARS 3CLpro inh)
COc1ccc(-c2nc(N)ncc2-c2ccccc2OC)c(O)c1	none
CC(COc1ccc(OC(F)(F)F)cc1)CN1CCC(C(O)(c2ccccc2)c2ccccc2)CC1 (stereo not drawn)	none (no result: GDH-TPI counter, Mtb FBA inh, BH1578 lux ind, SARS 3CLpro inh)
CC(=O)c1ccc(N2CCN(c3ccc(S(=O)(=O)NCCN(C)C)cc3[N+](=O)[O-])CC2)cc1	none
CCc1cccc(C)c1NC(=O)CN(C)Cc1ccccc1F	none
C[C@@H]1CN([C@@H](C)CO)S(=O)(=O)c2ccc(Br)cc2O[C@@H]1CN(C)C(=O)C1CC1	none (no result: SARS 3CLpro inh)
COCCCNC(=O)c1c(N)n(-c2ccccc2)c2nc3ccccc3nc12	Mtb FBA inh active
COc1cccc(NC(=O)c2ccc3c(O)c(S(=O)(=O)c4ccccc4)c(=O)[nH]c3c2)c1	none
c1ccc2nc3c(nc2c1)OCC1CCCCN31 (stereo not drawn)	Mtb FBA inh 149.5
CC(OP(=O)(O)C(NC(=O)[C@H](Cc1ccc(O)cc1)NC(=O)OC(C)(C)C)C(C)C)C(=O)O (stereo partly drawn)	none (no result: GDH-TPI counter, Mtb FBA inh, BH1578 lux ind, SARS 3CLpro inh)
O=C(CNC(=O)c1ccc(Br)o1)OCC(=O)c1cccc([N+](=O)[O-])c1	none
COC(=O)c1cc(CC(=O)c2ccc(O)cc2O)c(C)o1	GDH-TPI counter 36
CCOC(=O)c1c(-c2ccccc2)oc2ccc(OCC(=O)NNC(=O)CCC(=O)O)cc12	Mtb FBA inh 122
Cc1ccc(N(C)S(=O)(=O)c2c(C)noc2/C=C/N(C)C)cc1	GDH-TPI counter 33.6
Cc1ccccc1C(=O)Nc1ccc(C(=O)N/N=C/c2ccc(O)cc2)cc1	GDH-TPI counter 34
COc1ccc(CNC(=O)Cn2cc(C)c(=O)[nH]c2=O)cc1	none (no result: SARS 3CLpro inh)
NC(=O)C(C(=O)/C=C/c1ccc(Cl)cc1)=C1SCCS1	GDH-TPI counter 44
CN(C)c1oc(-c2ccccc2F)nc1C#N	Mtb FBA inh active
O=C(/C=C/c1ccc(-c2ccccc2)cc1)NCc1cccnc1	none
Nc1nc(SCC(=O)Nc2ncc(Cl)cc2Cl)n[nH]1	none (no result: SARS 3CLpro inh)
O=C(Nc1cccc(F)c1)c1c(O)c2ccccc2[nH]c1=O	GDH-TPI counter 32.0
O=C1CC2(CCCC2)Oc2ccccc21	none (no result: SARS 3CLpro inh)
CC1CCN(N=Nc2nc3c([nH]2)c(=O)n(C)c(=O)n3C)CC1	GDH-TPI counter 31 (no result: SARS 3CLpro inh)
CC1(C(=O)NCc2ccccc2)CN(S(C)(=O)=O)CC(=O)N1CCc1c[nH]c2ccccc12 (stereo not drawn)	none (no result: GDH-TPI counter, Mtb FBA inh, BH1578 lux ind, SARS 3CLpro inh)
O=C(O)Cn1c(-c2ccccc2)nc2ccccc21	none
O=C(NCc1ccc(F)cc1)Nc1ccc(Cl)cc1	none
O=c1c(-c2cccs2)nc2ccccc2n1C(c1ccccn1)c1nc2ccccc2[nH]1 (stereo not drawn)	none (no result: GDH-TPI counter, Mtb FBA inh, BH1578 lux ind, SARS 3CLpro inh)
Cc1cc(C)cc(N(CC(=O)NC2CCCCC2)C(=O)CCC(=O)Nc2cc(C)ccn2)c1	none (no result: SARS 3CLpro inh)
CCc1ccc(NC(=O)CN(c2ccc(OC)cc2)S(=O)(=O)c2c(C)[nH]c(=O)[nH]c2=O)cc1	none
O=C(O)c1ccc(Nc2nc(-c3ccccc3)nc3ccccc23)cc1	GDH-TPI counter 46.6
N#Cc1c(-c2ccccc2Cl)c2c([nH]c1=O)-c1ccccc1OC2	Mtb FBA inh active
COC(=O)c1cc(COc2ccc3c4c(c(=O)oc3c2)CCCC4)c(C)o1	none
COc1ccccc1/C=C/C=N/NC(=O)CC1C(=O)NN=C1C (stereo not drawn)	GDH-TPI counter 37
C=CCN(CC=C)c1nc2ccccc2nc1C(C#N)C(=O)OC(C)C (stereo not drawn)	Mtb FBA inh 36.0
CCCCc1cc(=O)oc2c(CN3CCN(C)CC3)c(O)ccc12	Mtb FBA inh active
O=C(CN1CCOCC1)N/N=C/c1ccc(-c2ccc(C(=O)O)cc2)o1	GDH-TPI counter 35
COc1cc(/C=N/NC(=O)c2nnn(-c3nonc3N)c2C(C)C)ccc1O	GDH-TPI counter 32
O=C(NCCOc1ccccc1)c1cccc2c1C(=O)c1ccc(Cl)cc1S2(=O)=O	none (no result: SARS 3CLpro inh)
COc1ccc(Cn2nnnc2C(c2cc3ccc(OC)cc3[nH]c2=O)N2CCCCCC2)cc1 (stereo not drawn)	GDH-TPI counter 34
Nc1nc(-c2ccco2)c(-c2ccco2)s1	none
Cc1ccc(NC(=S)/C(C#N)=C2/Nc3ccccc3S2)cc1	none (no result: SARS 3CLpro inh)
Cc1ccc(C(=O)CN2C(=O)NC3(CCc4ccccc43)C2=O)s1 (stereo not drawn)	none (no result: SARS 3CLpro inh)
c1ccn2c(c1)nc1c2nc2ccccn21	Mtb FBA inh active
CCOC(=O)CC(=O)CSc1nc2c(c(-c3cccs3)c1C#N)CCC2	none
Cc1ccc(C(=O)C(c2ccccc2)N2Cc3ccccc3C2=N)cc1 (stereo not drawn)	none (no result: PrPC surface inh)
O=c1[nH]c(/C=C\c2cccc(Cl)c2)nc(O)c1[N+](=O)[O-]	GDH-TPI counter 51
C/C(=N\Nc1ccc(C(=O)O)cc1)c1ccc(S(=O)(=O)NCc2ccco2)cc1	GDH-TPI counter 54.2
O=C1C[C@@H](c2ccc(O[C@@H]3O[C@H](CO)[C@@H](O)[C@H](O)[C@H]3O)cc2)Oc2cc(O)ccc21	GDH-TPI counter 34
CCOC(=O)c1nc(Nc2ccc(OC)cc2)c2ccccc2n1	none (no result: PrPC surface inh)
O=S(=O)(c1ccc(NC(=S)N/N=C/c2cccc(Oc3ccccc3)c2)cc1)N1CCOCC1	none
CCN1C(=O)C(O)(CC(=O)/C=C/C=C/c2ccccc2)c2ccccc21 (stereo not drawn)	GDH-TPI counter 41
COc1ccc(C(=O)NNC(=O)C(=O)Nc2cccc3ccccc23)cc1	none
O=C(N/N=C/c1ccc(O)cc1)c1cccc(N/N=C/c2ccc(O)cc2)c1	GDH-TPI counter 37

Bioassay records deposited in PubChem BioAssay by several laboratories.
